# From the supplement of paper PMC10849652
# The full data set covers some 8,800 targets. This sample favours those with a hit. About 0.5% of all pairs of compound and target were hits. Values without a mark were called inactive.
# What was measured:
# Test in all cases: log2 fold change, soluble protein after heating vs DMSO (PISA); higher = thermal stabilisation; K562 lysate, 10 uM; active = over 0.2 and 3.5 SD of the protein, either way, in both replicates (recomputed)
# nilotinib = compound: Cc1cn(-c2cc(NC(=O)c3ccc(C)c(Nc4nccc(-c5cccnc5)n4)c3)cc(C(F)(F)F)c2)cn1 [nilotinib]
# Outline: (§1)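 Values give the log-two fold change in thermal stability against solvent controls, from duplicates. Crude K562 extract at 1 mg/mL protein, made by dounce homogenisation in PBS pH 7.4 with 1 mM MgCl2, was treated with 10 μM compound for 30 min. After 3 min heating across 48°C-58°C, aliquots were pooled, adjusted to 0.5% NP-40 at 4°C and centrifuged at 21,000xg for 90 min. The supernatant was measured by TMTpro 16plex LC-MS/MS with channel sums equalised.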
# [1] = compound: Cc1nc(Nc2n[nH]c3c2CN(C(=O)N[C@H](CN(C)C)c2ccccc2)C3(C)C)c2sccc2n1
# Outline: as §1
# dasatinib = compound: Cc1nc(Nc2ncc(C(=O)Nc3c(C)cccc3Cl)s2)cc(N2CCN(CCO)CC2)n1 [dasatinib]
# Outline: as §1
# [2] = compound: Cc1ncc(-c2ccnc(Nc3ccc(S(C)(=O)=O)cc3)n2)n1C(C)C
# Outline: as §1
# [3] = compound: Cn1cc(-c2ccc3c(c2)CCN3C(=O)Cc2cccc(C(F)(F)F)c2)c2c(N)ncnc21
# Outline: as §1
# quisinostat = compound: Cn1cc(CNCC2CCN(c3ncc(C(=O)NO)cn3)CC2)c2ccccc21 [quisinostat]
# Outline: as §1
# tipifarnib = compound: Cn1cncc1[C@@](N)(c1ccc(Cl)cc1)c1ccc2c(c1)c(-c1cccc(Cl)c1)cc(=O)n2C [tipifarnib]
# Outline: as §1
# [4] = compound: NC(=O)Nc1cc(-c2cccc(F)c2)sc1C(=O)N[C@H]1CCCNC1
# Outline: as §1
# [5] = compound: NC(=O)c1cnc(N[C@@H]2CCCC[C@@H]2N)nc1Nc1cccc(-n2nccn2)c1
# Outline: as §1
# [6] = compound: NC1(c2ccc(-c3nc4ccn5c(=O)[nH]nc5c4cc3-c3ccccc3)cc2)CCC1
# Outline: as §1
# [7] = compound: NCC(=O)Nc1ccc(-n2nc(C(F)(F)F)cc2-c2ccc3c(ccc4ccccc43)c2)cc1
# Outline: as §1
# vorinostat = compound: O=C(CCCCCCC(=O)Nc1ccccc1)NO [vorinostat]
# Outline: as §1
# silmitasertib = compound: O=C(O)c1ccc2c(c1)nc(Nc1cccc(Cl)c1)c1ccncc12 [silmitasertib]
# Outline: as §1
# [8] = compound: O=C1NC(=O)C(c2cnc3ccccn23)=C1c1cn2c3c(cc(F)cc13)CN(C(=O)N1CCCCC1)CC2
# Outline: as §1
# entospletinib = compound: c1cn2cc(-c3ccc4cn[nH]c4c3)nc(Nc3ccc(N4CCOCC4)cc3)c2n1 [entospletinib]
# Outline: as §1
# Chain of UniProt P52655 (P52655 whole entry, looked up): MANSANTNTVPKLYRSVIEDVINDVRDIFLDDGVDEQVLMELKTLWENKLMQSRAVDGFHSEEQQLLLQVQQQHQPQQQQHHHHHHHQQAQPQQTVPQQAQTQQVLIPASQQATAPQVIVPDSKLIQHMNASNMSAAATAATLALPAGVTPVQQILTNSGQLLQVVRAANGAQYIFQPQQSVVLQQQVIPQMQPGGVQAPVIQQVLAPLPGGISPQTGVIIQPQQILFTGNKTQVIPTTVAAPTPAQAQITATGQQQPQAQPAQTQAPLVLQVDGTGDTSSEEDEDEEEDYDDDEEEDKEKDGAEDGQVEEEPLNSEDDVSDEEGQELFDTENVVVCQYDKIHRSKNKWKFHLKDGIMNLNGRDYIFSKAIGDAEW
# Chain of UniProt Q8IU81 (Q8IU81 whole entry, looked up): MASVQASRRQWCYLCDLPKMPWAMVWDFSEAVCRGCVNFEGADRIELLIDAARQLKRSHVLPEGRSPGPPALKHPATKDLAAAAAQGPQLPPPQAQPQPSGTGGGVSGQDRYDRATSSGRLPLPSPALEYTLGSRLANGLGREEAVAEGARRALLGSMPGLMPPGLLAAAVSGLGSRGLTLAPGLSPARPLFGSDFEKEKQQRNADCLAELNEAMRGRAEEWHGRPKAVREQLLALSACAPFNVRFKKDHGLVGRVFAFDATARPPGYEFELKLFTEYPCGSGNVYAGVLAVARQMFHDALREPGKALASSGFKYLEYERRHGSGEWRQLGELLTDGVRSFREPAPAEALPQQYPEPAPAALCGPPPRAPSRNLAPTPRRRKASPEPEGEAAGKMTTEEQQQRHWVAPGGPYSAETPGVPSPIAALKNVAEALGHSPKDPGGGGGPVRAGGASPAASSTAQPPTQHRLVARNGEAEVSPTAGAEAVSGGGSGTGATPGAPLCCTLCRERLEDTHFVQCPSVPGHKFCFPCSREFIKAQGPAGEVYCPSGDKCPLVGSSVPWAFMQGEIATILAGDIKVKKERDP
# Chain of UniProt Q9NVX7 (Q9NVX7 whole entry, looked up): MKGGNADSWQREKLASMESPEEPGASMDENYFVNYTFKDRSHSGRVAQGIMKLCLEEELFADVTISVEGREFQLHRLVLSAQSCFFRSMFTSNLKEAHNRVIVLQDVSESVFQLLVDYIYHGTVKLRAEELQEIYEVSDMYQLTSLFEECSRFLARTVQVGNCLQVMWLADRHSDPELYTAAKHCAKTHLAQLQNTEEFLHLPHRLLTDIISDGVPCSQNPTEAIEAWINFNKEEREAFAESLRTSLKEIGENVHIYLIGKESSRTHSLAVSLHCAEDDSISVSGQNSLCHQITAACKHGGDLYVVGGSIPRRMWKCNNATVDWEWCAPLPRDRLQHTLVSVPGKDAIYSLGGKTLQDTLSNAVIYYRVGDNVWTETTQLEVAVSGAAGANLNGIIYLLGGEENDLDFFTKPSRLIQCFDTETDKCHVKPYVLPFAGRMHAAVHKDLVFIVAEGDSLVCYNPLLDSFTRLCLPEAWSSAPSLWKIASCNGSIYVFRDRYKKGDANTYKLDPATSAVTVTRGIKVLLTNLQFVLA
# Chain of UniProt Q27J81 (Q27J81 whole entry, looked up): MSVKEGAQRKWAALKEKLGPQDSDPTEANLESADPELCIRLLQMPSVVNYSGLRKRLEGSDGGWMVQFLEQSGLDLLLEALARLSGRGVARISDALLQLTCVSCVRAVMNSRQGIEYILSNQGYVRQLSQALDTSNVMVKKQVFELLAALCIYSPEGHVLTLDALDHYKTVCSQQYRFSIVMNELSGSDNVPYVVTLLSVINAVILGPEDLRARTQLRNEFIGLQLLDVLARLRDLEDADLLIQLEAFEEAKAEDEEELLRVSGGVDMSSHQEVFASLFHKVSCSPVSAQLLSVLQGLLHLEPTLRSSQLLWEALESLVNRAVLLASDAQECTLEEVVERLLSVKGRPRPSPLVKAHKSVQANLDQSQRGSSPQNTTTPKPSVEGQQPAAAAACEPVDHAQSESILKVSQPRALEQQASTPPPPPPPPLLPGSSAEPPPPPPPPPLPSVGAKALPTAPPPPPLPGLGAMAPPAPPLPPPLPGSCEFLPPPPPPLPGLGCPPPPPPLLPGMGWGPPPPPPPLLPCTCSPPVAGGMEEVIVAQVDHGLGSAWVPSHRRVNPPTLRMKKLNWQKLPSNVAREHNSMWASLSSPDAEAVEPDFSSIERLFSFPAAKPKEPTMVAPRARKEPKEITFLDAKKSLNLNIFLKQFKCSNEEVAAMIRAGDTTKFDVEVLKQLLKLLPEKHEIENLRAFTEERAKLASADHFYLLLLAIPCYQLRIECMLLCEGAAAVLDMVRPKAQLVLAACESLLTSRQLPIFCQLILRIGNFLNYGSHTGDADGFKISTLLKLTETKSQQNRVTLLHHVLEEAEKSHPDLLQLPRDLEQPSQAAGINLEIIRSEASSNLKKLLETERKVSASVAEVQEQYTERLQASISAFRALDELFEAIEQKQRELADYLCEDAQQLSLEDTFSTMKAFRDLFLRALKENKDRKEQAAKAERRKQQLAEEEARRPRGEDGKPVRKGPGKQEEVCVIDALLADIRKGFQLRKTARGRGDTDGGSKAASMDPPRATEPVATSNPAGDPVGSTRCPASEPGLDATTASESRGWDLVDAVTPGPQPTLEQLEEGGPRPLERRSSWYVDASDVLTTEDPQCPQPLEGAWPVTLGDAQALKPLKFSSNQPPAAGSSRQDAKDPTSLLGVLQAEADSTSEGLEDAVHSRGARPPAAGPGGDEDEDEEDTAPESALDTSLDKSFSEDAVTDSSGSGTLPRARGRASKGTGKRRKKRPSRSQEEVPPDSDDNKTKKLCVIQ
Target,log2 fold change (nilotinib),log2 fold change [1],log2 fold change (dasatinib),log2 fold change [2],log2 fold change [3],log2 fold change (quisinostat),log2 fold change (tipifarnib),log2 fold change [4],log2 fold change [5],log2 fold change [6],log2 fold change [7],log2 fold change (vorinostat),log2 fold change (silmitasertib),log2 fold change [8],log2 fold change (entospletinib)
KBTBD4 isoform 2 (UniProt Q9NVX7),0.063,-0.019,-0.017,-0.086,-0.022,-0.038,0.154,0.086,-0.018,-0.039,0.025,-0.311 (active),0.012,-0.023,-0.012
INF2 (UniProt Q27J81),-0.08,0.055,0.032,0.034,-0.013,-0.051,-0.079,0.023,0.005,-0.035,-0.023,-0.333 (active),-0.027,0.018,-0.09
GTF2A1 (UniProt P52655),0.024,-0.047,0.022,0.095,0.046,-0.039,0.021,-0.04,0.007,-0.012,-0.029,0.094,-0.043,0.052,0.039
IRF2BP1 (UniProt Q8IU81),0.018,0.016,-0.082,-0.019,0.032,-0.099,-0.124,0.057,-0.03,0.045,0.021,-0.4 (active),-0.003,-0.03,0.01
